Assay results published in PubChem BioAssay AID1159580 (chemical genetic matrix, 2015).
“And” between values parts separate entries of the source, which are not always exact repeats. Equal values may be shown once. About 2,000 (36%) of roughly 5,500 compounds were called active. Not shown: some 18% with an inconclusive outcome. No stated cut-off is given here; in the data, active means normalized growth mostly below about 0.91 (no sharp cut-off); inconclusive means no clear call, values can overlap the other calls; inactive means mostly above about 0.92. This is one part of the list.

Assay: chemical genetic growth profiling, strain panel (AID 1159580);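 further: tested at 20 µM; growth read once vehicle control cultures reached saturation at 30 °C; 1 = growth at the plate median or of vehicle wells; lower values mean less growth of the strain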
Settings: growth OD

Measured: normalized growth

CC/C(=C(\c1ccccc1)c1ccc(OCCN(C)C)cc1)c1ccccc1
inactive: S. cerevisiae deletion strains, locus YKL068W, active compounds read low 1 | S. cerevisiae deletion strains, locus YKL085W, strain MDH1 (second series), active compounds read low 0.952 | S. cerevisiae deletion strains, locus YKL085W, strain MDH1, active compounds read low 0.952 | S. cerevisiae deletion strains, locus YNL175C, strain NOP13, active compounds read low 0.968 | S. cerevisiae deletion strains, locus YNL183C, strain NPR1, active compounds read low 0.901 | S. cerevisiae deletion strains, locus YNL250W, strain rad50, active compounds read low 0.999 | S. cerevisiae deletion strains, locus YNL271C, strain bni1, active compounds read low 0.953 | S. cerevisiae deletion strains, locus YNL322C, strain KRE1 (second series), active compounds read low 1.07 | S. cerevisiae deletion strains, locus YOR231W, strain MKK1, active compounds read low 0.894 | S. cerevisiae deletion strains, locus YPR141C, strain kar3, active compounds read low 1.04
active: S. cerevisiae deletion strains, locus YKL009W, strain mrt4, active compounds read low 0.79 | S. cerevisiae deletion strains, locus YKL160W, strain elf1, active compounds read low 0.13 | S. cerevisiae deletion strains, locus YKL190W, strain CNB1, active compounds read low 0.045 | S. cerevisiae deletion strains, locus YKR001C, strain vps1, active compounds read low 0.064 | S. cerevisiae deletion strains, locus YKR026C, strain gcn3, active compounds read low 0.184 | S. cerevisiae deletion strains, locus YKR091W, strain srl3, active compounds read low 0.0995 | S. cerevisiae deletion strains, locus YLL001W, strain dnm1, active compounds read low 0.0862 | S. cerevisiae deletion strains, locus YLL026W, active compounds read low 0.0741 | S. cerevisiae deletion strains, locus YLL041C, strain sdh2, active compounds read low 0.115 | S. cerevisiae deletion strains, locus YLR027C, strain aat2, active compounds read low 0.0818 | S. cerevisiae deletion strains, locus YLR039C, strain RIC1, active compounds read low 0.0749 | S. cerevisiae deletion strains, locus YLR058C, strain SHM2, active compounds read low 0.0464 | S. cerevisiae deletion strains, locus YLR102C, strain apc9, active compounds read low 0.0601 | S. cerevisiae deletion strains, locus YLR113W, strain HOG1, active compounds read low 0.822 | S. cerevisiae deletion strains, locus YLR221C, strain rsa3, active compounds read low 0.121 | S. cerevisiae deletion strains, locus YLR258W, strain gsy2, active compounds read low 0.0791 | S. cerevisiae deletion strains, locus YLR262C, strain YPT6 (second series), active compounds read low 0.182 | S. cerevisiae deletion strains, locus YLR262C, strain YPT6, active compounds read low 0.0867 | S. cerevisiae deletion strains, locus YLR268W, strain sec22, active compounds read low 0.0695 | S. cerevisiae deletion strains, locus YLR320W, strain mms22, active compounds read low 0.171 | S. cerevisiae deletion strains, locus YLR330W, strain CHS5, active compounds read low 0.0509 | S. cerevisiae deletion strains, locus YLR342W, strain FKS1 (second series), active compounds read low 0.0626 | S. cerevisiae deletion strains, locus YLR342W, strain FKS1, active compounds read low 0.0912 | S. cerevisiae deletion strains, locus YLR357W, strain rsc2, active compounds read low 0.181 | S. cerevisiae deletion strains, locus YLR370C, strain arc18, active compounds read low 0.0663 | S. cerevisiae deletion strains, locus YLR371W, strain rom2, active compounds read low 0.0629 | S. cerevisiae deletion strains, locus YLR384C, strain iki3, active compounds read low 0.223 | S. cerevisiae deletion strains, locus YLR418C, strain cdc73, active compounds read low 0.105 | S. cerevisiae deletion strains, locus YML016C, strain PPZ1, active compounds read low 0.0451 | S. cerevisiae deletion strains, locus YML032C, strain rad52, active compounds read low 0.0687 | S. cerevisiae deletion strains, locus YML120C, strain ndi1, active compounds read low 0.114 | S. cerevisiae deletion strains, locus YML124C, strain tub3, active compounds read low 0.0591 | S. cerevisiae deletion strains, locus YMR058W, strain fet3, active compounds read low 0.0718 | S. cerevisiae deletion strains, locus YMR078C, strain ctf18, active compounds read low 0.0689 | S. cerevisiae deletion strains, locus YMR125W, strain sto1, active compounds read low 0.131 | S. cerevisiae deletion strains, locus YMR129W, active compounds read low 0.0877 | S. cerevisiae deletion strains, locus YMR205C, strain PFK2, active compounds read low 0.172 | S. cerevisiae deletion strains, locus YMR223W, strain ubp8, active compounds read low 0.0676 | S. cerevisiae deletion strains, locus YMR231W, strain pep5, active compounds read low 0.0689 | S. cerevisiae deletion strains, locus YMR263W, strain SAP30, active compounds read low 0.0557 | S. cerevisiae deletion strains, locus YMR307W, strain GAS1, active compounds read low 0.103 and 0.123 | S. cerevisiae deletion strains, locus YNL067W, strain RPL9B, active compounds read low 0.0484 | S. cerevisiae deletion strains, locus YNL071W, strain lat1, active compounds read low 0.165 | S. cerevisiae deletion strains, locus YNL128W, strain TEP1, active compounds read low 0.0645 | S. cerevisiae deletion strains, locus YNL153C, strain GIM3, active compounds read low 0.0543 | S. cerevisiae deletion strains, locus YNL197C, strain WHI3, active compounds read low 0.704 | S. cerevisiae deletion strains, locus YNL209W, strain ssb2, active compounds read low 0.1 | S. cerevisiae deletion strains, locus YNL224C, strain SQS1, active compounds read low 0.206 | S. cerevisiae deletion strains, locus YNL233W, strain BNI4, active compounds read low 0.0506 | S. cerevisiae deletion strains, locus YNL248C, strain rpa49, active compounds read low 0.555 | S. cerevisiae deletion strains, locus YNL298W, strain CLA4, active compounds read low 0.744 | S. cerevisiae deletion strains, locus YNL307C, strain MCK1, active compounds read low 0.0675 | S. cerevisiae deletion strains, locus YNL322C, strain KRE1, active compounds read low 0.0467 and 0.567 | S. cerevisiae deletion strains, locus YNR049C, strain mso1, active compounds read low 0.0842 | S. cerevisiae deletion strains, locus YNR052C, strain pop2, active compounds read low 0.0611 | S. cerevisiae deletion strains, locus YOL006C, strain TOP1, active compounds read low 0.0917 | S. cerevisiae deletion strains, locus YOL012C, strain htz1 0.187 | S. cerevisiae deletion strains, locus YOL147C, strain pex11, active compounds read low 0.0578 | S. cerevisiae deletion strains, locus YOR001W, strain rrp6, active compounds read low 0.431 | S. cerevisiae deletion strains, locus YOR061W, strain CKA2, active compounds read low 0.0446 | S. cerevisiae deletion strains, locus YOR069W, strain VPS5, active compounds read low 0.0459 | S. cerevisiae deletion strains, locus YOR070C, strain gyp1, active compounds read low 0.0646 | S. cerevisiae deletion strains, locus YOR080W, strain dia2, active compounds read low 0.408 | S. cerevisiae deletion strains, locus YOR083W, strain WHI5 (second series), active compounds read low 0.185 | S. cerevisiae deletion strains, locus YOR083W, strain WHI5, active compounds read low 0.0831 | S. cerevisiae deletion strains, locus YOR106W, strain vam3, active compounds read low 0.0773 | S. cerevisiae deletion strains, locus YOR136W, strain idh2, active compounds read low 0.0725 | S. cerevisiae deletion strains, locus YOR144C, strain elg1, active compounds read low 0.0595 | S. cerevisiae deletion strains, locus YOR184W, strain ser1, active compounds read low 0.0775 | S. cerevisiae deletion strains, locus YOR265W, strain rbl2, active compounds read low 0.0798 | S. cerevisiae deletion strains, locus YOR270C, strain vph1, active compounds read low 0.136 | S. cerevisiae deletion strains, locus YOR290C, strain snf2, active compounds read low 0.125 | S. cerevisiae deletion strains, locus YOR316C, strain cot1, active compounds read low 0.0588 | S. cerevisiae deletion strains, locus YPL051W, strain arl3, active compounds read low 0.136 | S. cerevisiae deletion strains, locus YPL055C, strain LGE1, active compounds read low 0.0697 | S. cerevisiae deletion strains, locus YPL078C, strain atp4, active compounds read low 0.288 | S. cerevisiae deletion strains, locus YPL106C, strain sse1, active compounds read low 0.114 | S. cerevisiae deletion strains, locus YPL240C, strain hsp82, active compounds read low 0.106 | S. cerevisiae deletion strains, locus YPL241C, strain CIN2, active compounds read low 0.0469 | S. cerevisiae deletion strains, locus YPL256C, strain CLN2, active compounds read low 0.815 | S. cerevisiae deletion strains, locus YPR119W, strain clb2, active compounds read low 0.0696 | S. cerevisiae deletion strains, locus YPR163C, strain tif3, active compounds read low 0.0696 | S. cerevisiae deletion strains, locus YPR167C, strain met16, active compounds read low 0.0609 | S. cerevisiae deletion strains, strain wtn01, active compounds read low 0.0608 | S. cerevisiae strains, strain wild type, active compounds read low 0.0464
